Compound activity from PubChem BioAssay.
PTK2B oligo ant = antagonists of human Pyk2 oligomerization | Q14289 | 99,000 compounds, 0.83% hits | z-score (the deposit names both 25 µM and 10 µM) | Q293 cells, Pyk2 FERM NanoBiT luminescence; stronger effect = lower value;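 active = Z-score of -3 or lower, scaled per plate to the spread of control and sample wells; inactive = z-score above -3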;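 also: negative z-score means lost luminescence so less FERM oligomerization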
CYP2C9 inh = blocks human cytochrome P450 2C9 | 96,000 compounds, 20% hits | CYP2C9 Supersomes, luciferin-H conversion, luminescence | inhibition, % at 5 µM;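 active = blocking of liver enzyme CYP2C9 beyond about 50% at 5 µM, limit read from the data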
Target sequence (P11712 whole entry, looked up): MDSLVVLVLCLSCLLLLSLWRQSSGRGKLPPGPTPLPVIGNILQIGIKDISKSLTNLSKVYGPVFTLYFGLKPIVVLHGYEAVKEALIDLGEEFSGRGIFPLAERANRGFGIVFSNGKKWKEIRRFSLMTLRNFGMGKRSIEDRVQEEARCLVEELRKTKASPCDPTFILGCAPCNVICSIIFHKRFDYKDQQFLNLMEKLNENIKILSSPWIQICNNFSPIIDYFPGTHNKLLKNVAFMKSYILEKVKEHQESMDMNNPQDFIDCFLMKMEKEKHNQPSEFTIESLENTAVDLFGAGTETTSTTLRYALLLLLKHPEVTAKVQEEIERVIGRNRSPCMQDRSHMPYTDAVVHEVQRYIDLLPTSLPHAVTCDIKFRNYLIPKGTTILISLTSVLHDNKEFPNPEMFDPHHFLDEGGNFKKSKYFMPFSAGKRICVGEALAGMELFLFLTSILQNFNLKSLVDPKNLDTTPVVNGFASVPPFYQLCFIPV
CYP2C9 activ = activators of human CYP2C9; recombinant CYP2C9, luciferin-H conversion, luminescence; stronger effect = higher value; factor 1 = untreated enzyme, 0 = blocked; activation factor at 5 µM; 96,000 compounds, 1.4% hits; AID 1024;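 active = activation factor of 2 or more for CYP2C9 at a 5 µM dose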;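 also: 0 = sulfaphenazole-blocked wells and 1 = vehicle-only wells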
Cav3 T inh = blocks human Cav3.2 T-type calcium channel. O95180. Cav3.2-expressing cells, Fluo-4 calcium fluorescence FDSS; stronger effect = lower value. B-score at 10 µM. 100,000 compounds, 4% hits;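 active = single-dose well whose peak fluorescence ratio is a statistical outlier from its plate by either plate-standardised score or position-corrected B-score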
CYP2C19 act = increases human CYP2C19 enzyme activity; P33261; recombinant CYP2C19, luciferin-H EGE luminescence; stronger effect = higher value; 0 = fully inhibited enzyme, 1 = untreated enzyme; activation factor at 5 µM; 96,000 tested, under 10 active;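 active = activation factor of at least 2 at 5 µM in the primary screen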;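 also: 0 = wells with 2.5 mM tranylcypromine and 1 = vehicle-only wells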
CYP2C19 inhib = blocks human cytochrome P450 2C19; CYP2C19 Supersomes, luciferin-H EGE luminescence, 30 min; P33261; 96,000 compounds, 21% hits; AID 778; inhibition, % at 5 µM;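 active = CYP2C19 inhibition above a set limit at 5 µM in the primary screen, cut at about 50% in these data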;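 also: plate controls were negative control wells for no effect and 2.5 mM tranylcypromine positive control for full effect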
The depositor's hits bear a star; . = no result given. Rows were chosen to be rich in hits. Some 27% of all compounds tested hit in one or more screens of this group.

SMILES | PTK2B oligo ant | CYP2C9 inh | CYP2C9 activ | Cav3 T inh | CYP2C19 act | CYP2C19 inhib
CCOC(=O)c1c(-c2ccccc2)oc2ccc(O)c(CN3CCN(C)CC3)c12 | 0.29 | . | . | . | . | .
N#CCSc1nnc(Nc2ccccc2)s1 | 1 | 42 | 0.6 | 1.4 | 0.2 | 84*
Clc1ccccc1-c1nnc2sc(CCc3ccccc3)nn12 | -0.81 | 53* | 0.5 | 0.96 | 0.1 | 88*
COC(=O)c1cccc(Nc2nc3ccccc3nc2C)c1 | -0.38 | 44 | 0.6 | 1.3 | 0.9 | 14
O=C(NCc1ccco1)C(c1cccs1)N(C(=O)C1COc2ccccc2O1)c1cccc(O)c1 (stereo unspecified) | -1.8 | 94* | 0.1 | -8.6* | 0 | 97*
CC(C)N(Cc1nc(-c2ccccc2)no1)C(=O)C1CCCCC1 | -0.57 | 81* | 0.2 | -2 | 0.2 | 85*
Nc1cc(=O)[nH]c(SCc2nnc(-c3ccccc3)o2)n1 | 0.16 | -3 | 1 | 0.23 | 1.1 | -12
Cc1sc(NC(=O)c2ccco2)nc1-c1ccccc1 | -1.7 | 81* | 0.2 | -0.14 | 0.4 | 55*
Cc1ccc(C)c(N2C(=O)CN=C2Nc2ccccc2Cl)c1 | 1.1 | 44 | 0.6 | 2 | 0.6 | 45
Cc1ccc(CNC(=O)c2cc3c(-c4ccc(Cl)cc4)nn(C)c3s2)o1 | . | 63* | 0.4 | -0.41 | 0.9 | 14
O=S(=O)(Nc1cccc2ccccc12)N1CCCC1 | 2 | 10 | 0.9 | -1.3 | 0.3 | 68*
CC1CCN(Cc2ccc(-c3nn[nH]n3)cc2)CC1 | 0.37 | -24 | 1.2 | -0.39 | 1.1 | -11
COc1ccc(NC(=O)c2ccc(COc3ccccc3)o2)cc1 | 0.47 | 39 | 0.6 | -0.7 | 0.8 | 21
COc1ccc(C2C(C#N)=C(N)Oc3cc(O)ccc32)cc1OC (stereo unspecified) | -0.51 | 36 | 0.6 | 0.12 | 0.6 | 38
CC1=CC(C)(C)N2C(=O)C3(C(C#N)=C(N)OC4=C3C(=O)CC(C)(C)C4)c3cccc1c32 (stereo unspecified) | . | 6 | 0.9 | -0.32 | 0.9 | 5
CCCCN(C)c1nc(-c2ccco2)c2c(c1C#N)CC(C)(C)OC2 | . | 32 | 0.7 | -3.8* | 1.1 | -9
CN(C)c1oc(COc2ccccc2F)nc1C#N | 1.2 | 42 | 0.6 | 0.72 | 0.1 | 92*
CCCCCCC1CCC(C(=O)NC(CCSC)C(=O)NC(C(=O)OC)C(C)C)CC1 (stereo unspecified) | 0.37 | 16 | 0.8 | -6.8* | 0.1 | 86*
CN(C)/C=C(\C=N\OCc1ccc(Cl)cc1Cl)C(=O)Nc1ccc(Cl)c(Cl)c1 | 0.16 | -11 | 1.1 | 0.19 | 1.1 | -9
O=C(Nc1ccc(N2CCCCC2)c(Cl)c1)c1ccc(N2CCOCC2)c([N+](=O)[O-])c1 | -0.29 | 42 | 0.6 | -2.1 | 0.5 | 52*
CCN(CC)S(=O)(=O)c1ccc(NC(=O)c2c(-c3ccccc3)noc2C)cc1 | . | 46 | 0.5 | -3.6 | 0.4 | 65*
O=C(COC(=O)C1CCC1)Nc1ccc(Oc2ccccc2)cc1 | 0.94 | -38 | 1.4 | -0.043 | 0.4 | 55*
COc1ccc(NC(=O)C2CC(=O)N(C)C(=Nc3ccc4c(c3)OCO4)S2)cc1 (stereo unspecified) | -1.6 | . | . | -1.4 | . | .
COC(=O)c1cn(NC(=O)C2COc3ccccc3O2)c(=O)c2ccccc12 (stereo unspecified) | 0.31 | 14 | 0.9 | -0.19 | 1.1 | -14
COc1cc(S(=O)(=O)n2c(C)nc3ccccc32)ccc1F | 1 | 43 | 0.6 | -0.38 | 0.1 | 94*
CC(C)CCN1CN(S(=O)(=O)c2cccs2)c2nc3ccccc3nc21 | -0.6 | 14 | 0.9 | 0.26 | 0.9 | 12
COc1ccc(S(=O)(=O)N2CCCC(C(=O)NCCC3=CCCCC3)C2)cc1 (stereo unspecified) | 0.19 | -46 | 1.5 | -0.24 | 1.1 | -9
